# Compound activity from PubChem.
# MITF primary = blocks human microphthalmia-associated transcription factor. AlphaScreen MITF homodimerization, bead proximity signal. O75030. inhibition, % at 2.6 µM. 650,000 tested, 0.91% active; in the data active = inhibition above about 50%;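 note: 0% = vehicle wells with protein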
# FBW7 act = activators of human E3 ligase FBW7. Q969H0. AlphaScreen FBW7–phospho-cyclin E peptide binding, activator screen. normalized activity (activation), % at 26.1 µM. 650,000 tested, 0.13% active. AID 1259310; in the data active = normalized activity above about 1.9%;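 note: purified mutant Fbw7 with reduced substrate affinity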
# Target sequence (Q969H0 whole entry, looked up): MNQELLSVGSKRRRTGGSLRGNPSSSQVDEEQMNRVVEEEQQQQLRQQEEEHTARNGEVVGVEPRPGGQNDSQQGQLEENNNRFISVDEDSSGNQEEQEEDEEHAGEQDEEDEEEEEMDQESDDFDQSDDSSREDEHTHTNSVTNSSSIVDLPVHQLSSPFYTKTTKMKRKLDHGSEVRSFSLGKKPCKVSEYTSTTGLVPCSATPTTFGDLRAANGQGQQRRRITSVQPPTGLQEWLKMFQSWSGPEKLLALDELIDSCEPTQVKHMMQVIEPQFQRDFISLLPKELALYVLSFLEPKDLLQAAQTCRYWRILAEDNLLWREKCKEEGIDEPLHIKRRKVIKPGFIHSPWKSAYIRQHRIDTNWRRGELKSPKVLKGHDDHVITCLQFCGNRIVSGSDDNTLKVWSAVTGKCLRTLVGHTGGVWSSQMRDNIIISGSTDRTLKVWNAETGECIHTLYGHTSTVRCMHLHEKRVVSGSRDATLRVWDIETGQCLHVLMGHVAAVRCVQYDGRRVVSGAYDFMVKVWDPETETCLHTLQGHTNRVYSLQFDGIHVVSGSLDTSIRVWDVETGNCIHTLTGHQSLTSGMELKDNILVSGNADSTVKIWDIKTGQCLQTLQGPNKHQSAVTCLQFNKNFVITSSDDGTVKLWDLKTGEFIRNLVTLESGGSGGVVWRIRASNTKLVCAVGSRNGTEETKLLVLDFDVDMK
# GPR151 ag = activates the human receptor GPR151 | activation, % at 11.2 µM | AID 1508602 | Q8TDV0 | PathHunter beta-arrestin GPR151 cells, luminescence | 650,000 tested, 1% active; in the data active = activation above about 4.9%;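 note: 0% = median of compound wells and 100% = cells with positive control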
# TEAD-YAP block = TEAD-YAP interaction inhibition; HEK-TIYL cells, TEAD-Gal4/YAP UAS-luciferase luminescence; inhibition, % at 9.12 µM; 640,000 tested, 1.4% active; AID 1259422; in the data active = inhibition above about 32%;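 note: 0% = median of test compound wells and 100% = reference inhibitor wells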
# * marks the source's active call; other numbers are inactive results; ! = a repeat was not active. Rows were chosen to be rich in hits. Some 3.5% of all compounds tested hit in one or more screens of this group.
SMILES,MITF primary,FBW7 act,GPR151 ag,TEAD-YAP block
O=C1CSC(=O)N1Cc1c(Cl)cccc1Cl,19,2.2*,0,14
CN1C(=O)C(=Cc2ccco2)C(=O)N(C)C1=S,71*,-1,-1,6
Cc1ccc2c(c1)C(C)CC(C)(C)N2C(=O)CN1CCN(C)CC1 (stereo not given),-4,0,2,-3
Cc1cc(C(=O)N/N=C/c2ccc([N+](=O)[O-])o2)n[nH]1,23,1,-1,32*
CC(=O)CC1OC(=O)C(Oc2ccccc2)=C1Br (stereo not given),1,0,0,-1
CC(=O)N=Nc1c(O)n(CC(=O)O)c2ccccc12,2,0,2,4
NC(=O)C1CCN(C(=S)NC(=O)c2ccc(Cl)cc2)CC1,7,2.3*,0,-6
CC(=O)c1ccc2c(c1)OCCOCCOc1cc(C(C)=O)ccc1OCCOCCO2,5,0,1,12
O=C1C(=O)N(Cc2cccc3ccccc23)c2ccc([N+](=O)[O-])cc21,15,0,-1,35*
Cc1ccc2ccc(C(Nc3ccccn3)c3ccc([N+](=O)[O-])cc3)c(O)c2n1 (stereo not given),13,-1,-1,28
Cc1ccc(C(=O)N/N=C/c2ccc([N+](=O)[O-])o2)cc1,-1,0,1,40*
O=C(O)CCCN(Cc1ccc(Cl)cc1)S(=O)(=O)c1ccc(Br)cc1,8,0,-1,-3
CCc1ccccc1NC(=S)N(CCCN1CCCCC1)Cc1ccco1,19,0,4,0
COc1ccc2c(c1)sc1nc(-c3cc4ccccc4oc3=O)cn12,-3,0,0,84*
C=CCn1c(=O)c2c3c(sc2n2c(Nc4ccc(C(=O)OCC)cc4)nnc12)CCC3,9,1,-2,11
c1ccc2[nH]c(CNc3nc(Nc4ccncc4)nc4c3ncn4-c3ccsc3)nc2c1,5,0,-3,85*
COc1cccc(N2C(=O)NC(=O)/C(=C/c3c(OC)ccc4ccccc34)C2=O)c1,-11,0,-1,3
COc1ccc(C2CC(=O)C3=C(C2)NC(C)=C(C(=O)OCc2ccccc2)C3c2cccc([N+](=O)[O-])c2)cc1 (stereo not given),1,0,1,59*
COc1cc(/C=C2/C(=N)N3N=C(C(C)C)SC3=NC2=O)cc(Cl)c1OCCOc1ccccc1C,-8,0,0,-14
C/C(=N\NC(=O)c1cc(-c2ccccc2Cl)n[nH]1)c1ccc(O)cc1,2,0,-1,17
CNS(=O)(=O)c1ccccc1Nc1cc(Nc2ccc3c(c2)CCC(=O)N3)ncc1C(F)(F)F,-5,0,0,93*
CC1CCN(Cc2cc(COC(C)C)c3cccnc3c2O)CC1,85*,-1,-3,15
NC(CCO)c1ccc(OCc2ccccc2)cc1 (stereo not given),-2,0,-2,-5
CCCNc1ccnc2c(-c3ccc(O)cc3)cnn12,-16,0,-2,97*
O=[N+]([O-])c1ccc(-c2nsc3c(N4CCCC4)ncnc23)cc1,18,0,1,-25
SMILES,MITF primary,FBW7 act,GPR151 ag,TEAD-YAP block
O=C1OC2(CCCCC2)OC(=O)C1=Cc1ccc(Br)o1,74*,0,-1,-4
CCOC(=O)C1CCCN(C2CC(=O)N(c3ccc(F)cc3)C2=O)C1 (stereo not given),-2,0,0,5
COC(=O)CSCC(=O)Nc1nc2ccccc2s1,-5,0,-4,-5
COc1cccc(N2C(=O)/C(=C/C=C/c3ccco3)C(=O)NC2=S)c1,57*,1,-2,6
CCOC(=O)c1sc2ncnc(Nc3ccc(C)cc3Br)c2c1C,3,0,0,59*
Cc1ccccc1Nc1cc(N2CCOCC2)c2noc3c2c1C(=O)c1ccccc1-3,55*,0,-1,5
N[C@H](Cc1ccc(Cl)cc1)c1nc2ccc(-c3cn[nH]c3)cc2c(=O)[nH]1,11,-1,-1,94*
O=Cc1ccccc1-c1ccc(OCCN2CCCCC2)nc1,-8,0,0,3
Cn1nccc1-c1ccc2cnc(Nc3ccc(-n4cnc(N5CCOCC5)n4)cc3)nc2c1,1,0,0,-17
Cc1cc(Oc2ccccc2)nc(Oc2ccc(OCC(N)=O)nn2)n1,-6,0,2,-7
O=C(Nc1nc2c(s1)CCCC2)c1cc(F)c(F)c(F)c1F,1,0,3,48*
Cc1ccc2c(c1)CN(CC(=O)NCc1ncccc1C)CC(c1ccsc1)O2 (stereo not given),-18,0,0,-4
O=C(NCCCn1ccnc1)c1ccc2cncc(-c3cc4ccccc4o3)c2n1,-2,0,-1,46*
O=C(Nc1ccc2oc(-c3ccc4ccccc4c3)nc2c1)c1cc([N+](=O)[O-])ccc1Br,-9,0,0,5
Cc1ccc(Cn2ccn(-c3ccccc3)c(=O)c2=O)cc1,0,0,-1,-11
Cc1c(NC(=O)CSc2nc3ccc([N+](=O)[O-])cc3s2)c(=O)n(-c2ccccc2)n1C,3,0,0,9
O=C(O)CC1c2ccccc2CCN1S(=O)(=O)c1ccccc1 (stereo not given),-1,0,1,11
O=C(NC(c1ccccc1)c1ccccc1)c1ccccc1Br,13,0,0,-1
CCOc1cc(C#N)c(NC(=O)c2cccs2)cc1OCC,2,0,-1,48*
O=C(COc1ccc(Cl)cc1Cl)Nc1ccccc1,6,0,1,36*
CCC1=NN2C(=N)/C(=C\c3ccc(SCc4ccco4)o3)C(=O)N=C2S1,86*,-1,0,-1
CCNC(=O)COC(=O)c1cc(-c2ccco2)nc2ccccc12,48,0,0,3
CCOc1ccccc1Nc1c(-c2ccccc2)c(=O)c1=O,-1,0,-1,-8
COCCCNc1ncnc2sc3c(c12)CCCC3,-3,0,1,-5
O=C(O)C1C2C=CC(C2)C1C(=O)Nc1ccc(O)cc1 (stereo not given),24,0,2,8
SMILES,MITF primary,FBW7 act,GPR151 ag,TEAD-YAP block
CC(C)COc1ccc(C(=O)NCCCCCC(=O)O)cc1,-9,0,1,47*
Oc1ccc(CCNc2nc(-c3ccc(N4CCOCC4)nc3)nc3c2ncn3-c2ccsc2)cc1,-10,0,0,65*
Cc1ccc(CN2CCC(N(C)CC3CCCCN3C)CCC2=O)cc1 (stereo not given),-252,0,-1,-6
CNC(=O)c1ccccc1Nc1cc(Nc2ccc3c(c2)CC(=O)N3C)ncc1C(F)(F)F,-3,0,-2,65*
c1ccc(-c2nnc(-n3nnc4ccccc43)c3ccccc23)cc1,-1,0,3,-7
COc1cc(CC(=O)N2CCC3(CC2)OCc2cc(Cl)ccc2O3)cc(OC)c1OC,-17,0,2,59*
NC(=O)c1ccc2nc(-c3ccccc3)sc2c1,1,0,-11,73*
COC(=O)c1[nH]c2c(c1C)C(=O)CC(c1ccc(C)cc1)C2 (stereo not given),4,0,3,-26
